From PubChem BioAssay (NCI)
About 83,000 compounds went through this panel and 20% of them were active in at least one assay; those are over-represented in the sample as a whole.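 Single-dose data. Exposure time 48 hours. Values below 10 considered active.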 Active and inactive are the calls of the source.

Assays:
Assay in all cases: NCI-60 one-dose screen, 48 h (100 = growth as untreated, 0 = no growth, -100 = all killed)
Details in all cases: 10 µM unless noted
[1] = system: SR leukemia
[2] = system: RPMI-8226 leukemia
[3] = system: OVCAR-8 ovarian
[4] = system: OVCAR-4 ovarian
[5] = system: SK-OV-3 ovarian
[6] = system: IGROV1 ovarian
[7] = system: OVCAR-3 ovarian
[8] = system: HS 578T breast
[9] = system: NCI/ADR-RES ovarian
[10] = system: T-47D breast
[11] = system: BT-549 breast
[12] = system: MDA-MB-435 melanoma
[13] = system: SW-620 colon
[14] = system: MCF7 breast
[15] = system: HCT-116 colon
[16] = system: HCC-2998 colon
[17] = system: KM12 colon
[18] = system: OVCAR-5 ovarian

Measured: growth

CCOc1ccc(Cc2nccc3cc(OCC)c(OCC)cc23)cc1OCC
inactive: [1] 26.7% | [2] 47.3% | [3] 69.1% | [4] 54.6% | [5] 87.2% | [6] 16.6% | [7] 75% | [8] 78.1% | [9] 65.3% | [10] 39.1% | [11] 49.1% | [12] 60.2% | [13] 39.1% | [14] 72.7% | [15] 26.5% | [16] 52.2% | [17] 49.3%

COc1cc(NC(=O)C#Cc2ccccc2)c(OC)cc1Cl
active: [6] 4.48%
inactive: [1] 12.4% | [2] 10.8% | [3] 38.6% | [4] 93.8% | [5] 97.8% | [7] 82.8% | [8] 79.8% | [9] 56.5% | [10] 71.1% | [11] 51.3% | [12] 59.3% | [13] 23.9% | [14] 22.6% | [15] 21.9% | [16] 90.9% | [17] 49.7%

CC(Cc1cccc(C(F)(F)F)c1)NCCOC(=O)c1ccccc1 (centres undefined)
inactive: [1] 92.4% | [2] 116% | [3] 110% | [4] 110% | [5] 106% | [6] 105% | [7] 115% | [8] 101% | [9] 92.9% | [10] 105% | [11] 109% | [12] 102% | [13] 103% | [14] 106% | [15] 100% | [16] 109% | [17] 114%

CCN(CC)CCC(C(=O)O)(c1ccccc1)c1ccccc1
inactive: [1] 95.7% | [2] 104% | [3] 113% | [4] 102% | [5] 92% | [6] 102% | [7] 110% | [8] 95.3% | [9] 97.8% | [10] 77.7% | [11] 95.6% | [12] 98.3% | [13] 97.9% | [14] 91.8% | [15] 90.9% | [16] 106% | [17] 100%

CCN(CC)CC(=O)Nc1c(C)cccc1C
inactive: [1] 98.3% | [2] 114% | [3] 107% | [4] 104% | [5] 109% | [6] 106% | [7] 118% | [8] 110% | [9] 104% | [10] 107% | [11] 97.3% | [12] 104% | [13] 106% | [14] 97% | [15] 96.1% | [16] 114% | [17] 113%

CN(C)CC/C=C1\c2ccccc2Sc2ccc(Cl)cc21
inactive: [1] 62% | [2] 72% | [3] 69.2% | [4] 69.9% | [5] 74.1% | [6] 53.8% | [7] 74.4% | [8] 65.6% | [9] 63.2% | [10] 70.7% | [11] 86.5% | [12] 36.2% | [13] 81.5% | [14] 62.3% | [15] 36.5% | [16] 27.4% | [17] 69.3%

Nc1ccc(S(=O)(=O)Nc2ccnn2-c2ccccc2)cc1
inactive: [1] 95.5% | [2] 117% | [3] 93.7% | [4] 109% | [5] 103% | [6] 107% | [7] 111% | [8] 103% | [9] 103% | [10] 104% | [11] 116% | [12] 97% | [13] 101% | [14] 101% | [15] 109% | [16] 98.8% | [17] 105%

O=C1CCC(c2c(O)cc(O)c3c(=O)c(O)c(-c4ccc(O)c(O)c4)oc23)N1 (centres undefined)
inactive: [1] 96.2% | [2] 99.5% | [3] 105% | [4] 108% | [5] 85.1% | [6] 107% | [7] 101% | [8] 100% | [9] 96.8% | [10] 83.6% | [11] 112% | [12] 110% | [13] 108% | [14] 95.2% | [15] 99.8% | [16] 89.4% | [17] 101%

O=C(Nc1ccccc1Cl)c1c[nH]c(=O)c(-c2ccc(N3CCCOC4(CC4)C3)cc2)c1
inactive: [1] 39.6% | [2] 21.2% | [3] 58.3% | [4] 44.3% | [5] 74.6% | [6] 85.7% | [7] 64.5% | [8] 87.3% | [9] 60.6% | [10] 31.5% | [11] 56.3% | [12] 56.4% | [13] 78.1% | [14] 40% | [15] 42.4% | [16] 67.5% | [17] 74.3%

O=C1c2ccccc2C(=O)c2c(NCCN=Cc3c(O)ccc4ccccc34)cccc21
inactive: [1] 32% | [2] 78.7% | [3] 69.9% | [4] 94.3% | [5] 84.2% | [6] 65.5% | [7] 83.7% | [8] 82.7% | [9] 85.5% | [10] 75% | [11] 106% | [12] 96% | [13] 79.3% | [14] 72.6% | [15] 45.5% | [16] 95.7% | [17] 89%

CC(NCCC(c1ccccc1)c1ccccc1)c1ccccc1 (centres undefined)
active: [1] -35.6% | [16] -31.1%
inactive: [2] 26.3% | [3] 84.3% | [4] 64.9% | [5] 99.1% | [6] 55.6% | [7] 78.4% | [8] 82.8% | [9] 79.1% | [10] 109% | [11] 83.1% | [12] 27% | [13] 36.7% | [14] 74.8% | [15] 42.8% | [17] 41.5%

COc1ccc(-c2[nH]c3ccccc3c2/C=C(\C#N)S(=O)(=O)c2ccccc2)cc1
inactive: [3] 44.4% | [18] 32.2% | [5] 29.2% | [6] 32.7% | [10] 66.7% | [11] 80.5% | [13] 28.6% | [15] 11%
active: [1] 1.93% | [4] -14.3% | [7] -35.7% | [9] 0.134% | [12] -5.59% | [14] 6.42% | [16] -29.2% | [17] 7.51%

COc1ccc(OCC(O)CN2CCN(c3ccc(Cl)cc3)CC2)cc1 (centres undefined)
active: [16] -94.4%
inactive: [1] 112% | [2] 98.9% | [3] 61.6% | [4] 79.8% | [5] 90.7% | [7] 105% | [8] 123% | [9] 185% | [10] 78% | [12] 106% | [13] 101% | [14] 89.2% | [15] 91.5% | [17] 98.9%

COc1ccc(C2CC(c3cc(Cl)c(C)cc3OC)=NN2c2ccc(S(N)(=O)=O)cc2)cc1OC (centres undefined)
inactive: [2] 91% | [3] 73.8% | [18] 70.6% | [4] 87.8% | [5] 116% | [6] 79.1% | [7] 103% | [8] 101% | [9] 77.2% | [10] 77% | [11] 83.2% | [12] 95.8% | [13] 93.6% | [14] 80.4% | [15] 56.7% | [16] 99.9% | [17] 91.8%

CCOc1ccc(NC(=O)Nc2cc(C(C)C)ccc2C)cc1
active: [8] 4.79%
inactive: [1] 36.6% | [2] 43.4% | [3] 27.1% | [4] 44.6% | [5] 93.4% | [7] 50.9% | [9] 58.7% | [10] 77.3% | [11] 114% | [12] 85% | [13] 91.1% | [14] 111% | [15] 36.3% | [16] 59.8% | [17] 75.4%

Cc1cc(NC(=O)c2cccc(C(F)(F)F)c2)ccc1-n1ccc2c(NC(=O)c3ccccc3)nccc21
inactive: [1] 96.3% | [2] 73.3% | [3] 98.2% | [4] 96.7% | [5] 108% | [6] 92.7% | [7] 95.7% | [9] 102% | [10] 78.8% | [11] 88.7% | [12] 105% | [13] 110% | [14] 103% | [15] 83.5% | [16] 115% | [17] 100%

c1coc(CSc2ncnc3nc[nH]c23)c1
inactive: [2] 107% | [3] 90.3% | [18] 103% | [4] 99% | [5] 95.7% | [6] 97.1% | [7] 107% | [8] 106% | [9] 106% | [10] 93.6% | [11] 120% | [12] 116% | [13] 97.9% | [14] 89.9% | [15] 97.7% | [16] 107% | [17] 102%
